Test results from publication PMC7862700, “An all-to-all approach to the identification of sequence-specific readers for epigenetic DNA modifications on cytosine”.

Tests used:
Assay in all cases: DAPPL (digital affinity profiling via proximity ligation, sequencing); 10 mM Tris-HCl pH 7.5, 50 mM NaCl, 1 mM DTT, 4% glycerol, room temperature, 30 min; GST-TFs on glutathione beads, 16-mer random dsDNA library, 0.1% formaldehyde crosslink after washing; high values mean tight binding
FLI1 = target: T1, FLI1 (Homo sapiens, UniProt Q01543 1-452); conditions: protein: recombinant; tags: N-terminal GST; dsDNA, one strand shown
T1 sequence: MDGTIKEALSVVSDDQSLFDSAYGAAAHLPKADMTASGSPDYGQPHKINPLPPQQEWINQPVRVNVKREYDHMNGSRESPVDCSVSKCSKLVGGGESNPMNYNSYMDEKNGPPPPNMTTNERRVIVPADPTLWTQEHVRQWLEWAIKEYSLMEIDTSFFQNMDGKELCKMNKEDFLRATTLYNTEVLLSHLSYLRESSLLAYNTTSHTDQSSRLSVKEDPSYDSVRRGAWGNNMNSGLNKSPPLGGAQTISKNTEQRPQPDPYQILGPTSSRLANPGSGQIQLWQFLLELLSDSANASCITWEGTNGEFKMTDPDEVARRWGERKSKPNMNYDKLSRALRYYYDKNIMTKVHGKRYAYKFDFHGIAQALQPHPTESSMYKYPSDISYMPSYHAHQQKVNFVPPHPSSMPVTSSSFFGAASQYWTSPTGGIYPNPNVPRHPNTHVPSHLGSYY
In short: (§1)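 A tag-only sample was pooled with DNA-barcoded human transcription factors that had been expressed in yeast as GST fusions and captured on glutathione beads. The pools were incubated for 30 min at room temperature with 200 nmole of a random double-stranded 16-mer DNA library in Tris/NaCl/DTT/glycerol buffer, then washed, crosslinked with 0.1% formaldehyde, proximity-ligated (BsaI/T4 ligase, 1 h, 37 °C), PCR-amplified and sequenced on an Illumina NextSeq500. Binding signal is each hexamer's read frequency for a factor divided by its frequency for the tag-only sample.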

ELK1 = target: T2, ELK1 (Homo sapiens, UniProt P19419 1-428); conditions: protein: recombinant; tags: N-terminal GST; dsDNA, one strand shown
T2 sequence: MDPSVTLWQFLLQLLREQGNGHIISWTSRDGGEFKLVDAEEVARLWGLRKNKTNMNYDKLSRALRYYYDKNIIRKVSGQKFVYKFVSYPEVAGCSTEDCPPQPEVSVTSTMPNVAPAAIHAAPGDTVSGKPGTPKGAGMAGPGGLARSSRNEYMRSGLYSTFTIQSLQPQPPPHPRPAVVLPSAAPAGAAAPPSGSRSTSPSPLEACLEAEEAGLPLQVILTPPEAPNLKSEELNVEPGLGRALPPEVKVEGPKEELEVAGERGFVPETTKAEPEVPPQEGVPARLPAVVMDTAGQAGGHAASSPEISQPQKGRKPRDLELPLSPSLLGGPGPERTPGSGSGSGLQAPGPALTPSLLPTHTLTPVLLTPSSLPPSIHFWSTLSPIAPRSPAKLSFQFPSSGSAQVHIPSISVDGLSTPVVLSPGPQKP
In short: as §1

GABPA = target: T3, GABPA (Homo sapiens, UniProt Q06546 1-454); conditions: protein: recombinant; tags: N-terminal GST; dsDNA, one strand shown
T3 sequence: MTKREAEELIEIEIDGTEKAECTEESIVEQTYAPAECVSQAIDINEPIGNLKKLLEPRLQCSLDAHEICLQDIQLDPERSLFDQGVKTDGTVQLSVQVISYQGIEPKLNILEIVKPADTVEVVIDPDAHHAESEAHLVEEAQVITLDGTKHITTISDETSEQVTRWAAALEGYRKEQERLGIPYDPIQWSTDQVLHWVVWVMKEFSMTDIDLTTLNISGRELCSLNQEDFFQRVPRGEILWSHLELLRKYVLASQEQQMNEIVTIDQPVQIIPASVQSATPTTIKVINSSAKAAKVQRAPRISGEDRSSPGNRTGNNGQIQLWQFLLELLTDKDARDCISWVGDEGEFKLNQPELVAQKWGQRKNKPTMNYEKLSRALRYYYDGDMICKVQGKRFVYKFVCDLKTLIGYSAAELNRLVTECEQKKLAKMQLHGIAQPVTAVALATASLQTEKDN
In short: as §1

ERG = target: T4, ERG (Homo sapiens, UniProt P11308 1-479); conditions: protein: recombinant; tags: N-terminal GST; dsDNA, one strand shown
T4 sequence: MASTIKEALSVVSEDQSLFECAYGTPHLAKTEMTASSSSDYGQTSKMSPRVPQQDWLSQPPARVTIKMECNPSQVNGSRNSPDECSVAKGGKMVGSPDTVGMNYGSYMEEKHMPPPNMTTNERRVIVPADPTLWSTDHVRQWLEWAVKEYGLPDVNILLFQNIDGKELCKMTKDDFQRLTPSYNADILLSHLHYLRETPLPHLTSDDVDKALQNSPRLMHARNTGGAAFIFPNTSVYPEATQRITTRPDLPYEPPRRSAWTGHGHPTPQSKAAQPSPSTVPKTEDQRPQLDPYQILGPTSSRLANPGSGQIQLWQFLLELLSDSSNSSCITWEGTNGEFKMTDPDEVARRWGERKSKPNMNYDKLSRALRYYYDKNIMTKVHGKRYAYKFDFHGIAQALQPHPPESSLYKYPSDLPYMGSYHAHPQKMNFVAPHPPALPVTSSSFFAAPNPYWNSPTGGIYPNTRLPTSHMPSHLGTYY
In short: as §1

ELF1 = ELF1 (Homo sapiens, UniProt P32519 1-619); conditions: protein: recombinant; tags: N-terminal GST; dsDNA, one strand shown
In short: as §1

EHF = target: T5, EHF (Homo sapiens, UniProt Q9NZC4 1-300); conditions: protein: recombinant; tags: N-terminal GST; dsDNA, one strand shown
T5 sequence: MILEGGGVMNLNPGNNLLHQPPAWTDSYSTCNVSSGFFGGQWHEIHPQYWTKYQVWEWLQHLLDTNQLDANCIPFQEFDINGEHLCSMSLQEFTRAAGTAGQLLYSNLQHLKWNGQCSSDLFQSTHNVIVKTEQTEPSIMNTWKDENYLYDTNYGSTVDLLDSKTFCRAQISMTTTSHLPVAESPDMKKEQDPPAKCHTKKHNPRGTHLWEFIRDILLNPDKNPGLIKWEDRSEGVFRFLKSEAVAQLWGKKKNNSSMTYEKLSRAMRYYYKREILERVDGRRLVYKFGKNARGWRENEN
In short: as §1

SPI1 = SPI1 (Homo sapiens, UniProt P17947 1-270); conditions: protein: recombinant; tags: N-terminal GST; dsDNA, one strand shown
In short: as §1

SPIB = SPIB (Homo sapiens, UniProt Q01892 1-262); conditions: protein: recombinant; tags: N-terminal GST; dsDNA, one strand shown
In short: as §1

ELK3 = target: T6, ELK3 (Homo sapiens, UniProt P41970 1-407); conditions: protein: recombinant; tags: N-terminal GST; dsDNA, one strand shown
T6 sequence: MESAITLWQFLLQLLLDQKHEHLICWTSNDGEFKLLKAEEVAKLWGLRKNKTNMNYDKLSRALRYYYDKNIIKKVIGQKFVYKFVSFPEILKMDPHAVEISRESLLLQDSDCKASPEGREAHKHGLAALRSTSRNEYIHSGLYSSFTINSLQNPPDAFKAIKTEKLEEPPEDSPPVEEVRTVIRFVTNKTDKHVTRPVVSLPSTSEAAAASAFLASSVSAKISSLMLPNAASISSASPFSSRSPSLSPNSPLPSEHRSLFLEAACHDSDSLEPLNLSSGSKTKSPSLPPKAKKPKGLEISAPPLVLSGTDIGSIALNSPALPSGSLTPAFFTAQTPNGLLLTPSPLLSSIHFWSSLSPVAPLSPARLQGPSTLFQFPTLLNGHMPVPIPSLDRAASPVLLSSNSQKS
In short: as §1

FEV = target: T7, FEV (Homo sapiens, UniProt Q99581 1-238); conditions: protein: recombinant; tags: N-terminal GST; dsDNA, one strand shown
T7 sequence: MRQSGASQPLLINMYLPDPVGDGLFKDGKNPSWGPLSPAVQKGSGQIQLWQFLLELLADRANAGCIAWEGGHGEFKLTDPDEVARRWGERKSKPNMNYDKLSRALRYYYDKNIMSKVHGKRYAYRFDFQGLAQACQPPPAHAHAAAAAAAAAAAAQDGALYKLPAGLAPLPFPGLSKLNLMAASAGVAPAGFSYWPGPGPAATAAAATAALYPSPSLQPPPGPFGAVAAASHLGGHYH
In short: as §1

ETV5 = ETV5 (Homo sapiens, UniProt P41161 1-510); conditions: protein: recombinant; tags: N-terminal GST; dsDNA, one strand shown
In short: as §1

HSF1 = HSF1 (Homo sapiens, UniProt Q00613 1-529); conditions: protein: recombinant; tags: N-terminal GST; chain copies: 3; dsDNA, one strand shown
In short: as §1

SPIC = target: T8, SPIC (Homo sapiens, UniProt Q8N5J4 1-248); conditions: protein: recombinant; tags: N-terminal GST; dsDNA, one strand shown
T8 sequence: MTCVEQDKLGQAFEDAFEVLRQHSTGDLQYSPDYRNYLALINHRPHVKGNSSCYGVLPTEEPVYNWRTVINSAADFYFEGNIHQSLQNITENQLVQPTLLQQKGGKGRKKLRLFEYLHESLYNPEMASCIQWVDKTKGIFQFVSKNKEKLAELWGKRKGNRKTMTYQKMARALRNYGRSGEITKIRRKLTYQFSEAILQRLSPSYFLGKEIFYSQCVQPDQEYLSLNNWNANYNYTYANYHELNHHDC
In short: as §1

ELF4 = ELF4 (Homo sapiens, UniProt Q99607 1-663); conditions: protein: recombinant; tags: N-terminal GST; dsDNA, one strand shown
In short: as §1

ELK4 = target: T9, ELK4 (Homo sapiens, UniProt P28324-2 1-405); conditions: protein: recombinant; tags: N-terminal GST; dsDNA, one strand shown
T9 sequence: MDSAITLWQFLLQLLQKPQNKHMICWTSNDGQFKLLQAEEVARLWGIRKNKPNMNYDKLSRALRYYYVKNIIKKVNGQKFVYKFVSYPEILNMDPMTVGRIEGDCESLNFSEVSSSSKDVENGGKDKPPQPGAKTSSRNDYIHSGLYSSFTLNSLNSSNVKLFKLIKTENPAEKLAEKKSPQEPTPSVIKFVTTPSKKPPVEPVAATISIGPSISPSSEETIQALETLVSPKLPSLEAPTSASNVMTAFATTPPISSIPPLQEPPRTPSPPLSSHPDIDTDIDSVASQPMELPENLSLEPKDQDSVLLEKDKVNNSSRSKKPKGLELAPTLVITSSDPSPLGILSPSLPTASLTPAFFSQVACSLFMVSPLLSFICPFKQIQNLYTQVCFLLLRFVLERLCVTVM
In short: as §1

ETV2 = target: T10, ETV2 (Homo sapiens, UniProt O00321 1-342); conditions: protein: recombinant; tags: N-terminal GST; dsDNA, one strand shown
T10 sequence: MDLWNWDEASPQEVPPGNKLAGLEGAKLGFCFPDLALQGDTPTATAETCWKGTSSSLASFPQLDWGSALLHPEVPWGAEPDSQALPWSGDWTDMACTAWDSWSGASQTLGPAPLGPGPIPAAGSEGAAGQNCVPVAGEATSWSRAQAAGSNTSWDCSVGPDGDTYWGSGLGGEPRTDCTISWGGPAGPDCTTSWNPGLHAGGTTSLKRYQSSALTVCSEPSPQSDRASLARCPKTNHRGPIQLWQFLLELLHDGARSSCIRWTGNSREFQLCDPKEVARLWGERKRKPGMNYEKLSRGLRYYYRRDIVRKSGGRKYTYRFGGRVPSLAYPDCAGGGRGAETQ
In short: as §1

ELF3 = target: T11, ELF3 (Homo sapiens, UniProt P78545 1-371); conditions: protein: recombinant; tags: N-terminal GST; dsDNA, one strand shown
T11 sequence: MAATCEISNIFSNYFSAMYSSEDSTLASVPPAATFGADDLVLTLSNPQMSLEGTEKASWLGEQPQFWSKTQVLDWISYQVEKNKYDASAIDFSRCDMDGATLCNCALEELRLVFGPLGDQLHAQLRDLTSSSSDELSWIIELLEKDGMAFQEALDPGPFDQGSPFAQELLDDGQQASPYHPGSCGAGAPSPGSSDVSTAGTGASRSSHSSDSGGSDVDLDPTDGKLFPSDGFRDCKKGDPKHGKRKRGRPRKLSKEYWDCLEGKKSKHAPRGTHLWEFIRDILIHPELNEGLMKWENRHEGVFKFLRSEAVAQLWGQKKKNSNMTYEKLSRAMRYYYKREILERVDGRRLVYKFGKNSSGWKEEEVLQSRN
In short: as §1

CRX = CRX (Homo sapiens, UniProt O43186 1-299); conditions: protein: recombinant; tags: N-terminal GST; dsDNA, one strand shown
In short: as §1

ETV1 = ETV1 (Homo sapiens, UniProt P50549 1-477); conditions: protein: recombinant; tags: N-terminal GST; dsDNA, one strand shown
In short: as §1

ETV5, sequence (P41161 whole entry): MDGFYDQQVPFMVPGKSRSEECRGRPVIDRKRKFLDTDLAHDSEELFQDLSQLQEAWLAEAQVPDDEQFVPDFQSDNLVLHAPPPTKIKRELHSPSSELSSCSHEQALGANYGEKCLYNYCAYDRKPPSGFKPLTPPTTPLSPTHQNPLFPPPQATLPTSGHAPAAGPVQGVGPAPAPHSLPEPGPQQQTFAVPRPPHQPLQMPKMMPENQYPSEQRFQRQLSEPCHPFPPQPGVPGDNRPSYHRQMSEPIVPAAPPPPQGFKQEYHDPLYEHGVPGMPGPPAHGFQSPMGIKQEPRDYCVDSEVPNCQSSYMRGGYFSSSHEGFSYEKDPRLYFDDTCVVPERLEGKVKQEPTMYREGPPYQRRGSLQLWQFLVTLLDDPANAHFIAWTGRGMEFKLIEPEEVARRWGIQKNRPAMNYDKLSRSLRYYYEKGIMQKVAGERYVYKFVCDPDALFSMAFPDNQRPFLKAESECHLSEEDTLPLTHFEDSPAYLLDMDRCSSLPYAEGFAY
CRX, sequence (O43186 whole entry): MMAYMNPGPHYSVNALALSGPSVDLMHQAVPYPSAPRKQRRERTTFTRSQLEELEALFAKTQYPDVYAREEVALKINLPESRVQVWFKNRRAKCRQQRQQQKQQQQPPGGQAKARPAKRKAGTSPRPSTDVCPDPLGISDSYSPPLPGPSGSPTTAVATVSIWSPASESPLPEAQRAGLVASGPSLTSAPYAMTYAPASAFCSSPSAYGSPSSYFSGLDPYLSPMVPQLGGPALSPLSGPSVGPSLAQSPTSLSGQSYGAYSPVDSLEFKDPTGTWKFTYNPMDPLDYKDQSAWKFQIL
ETV1, sequence (P50549 whole entry): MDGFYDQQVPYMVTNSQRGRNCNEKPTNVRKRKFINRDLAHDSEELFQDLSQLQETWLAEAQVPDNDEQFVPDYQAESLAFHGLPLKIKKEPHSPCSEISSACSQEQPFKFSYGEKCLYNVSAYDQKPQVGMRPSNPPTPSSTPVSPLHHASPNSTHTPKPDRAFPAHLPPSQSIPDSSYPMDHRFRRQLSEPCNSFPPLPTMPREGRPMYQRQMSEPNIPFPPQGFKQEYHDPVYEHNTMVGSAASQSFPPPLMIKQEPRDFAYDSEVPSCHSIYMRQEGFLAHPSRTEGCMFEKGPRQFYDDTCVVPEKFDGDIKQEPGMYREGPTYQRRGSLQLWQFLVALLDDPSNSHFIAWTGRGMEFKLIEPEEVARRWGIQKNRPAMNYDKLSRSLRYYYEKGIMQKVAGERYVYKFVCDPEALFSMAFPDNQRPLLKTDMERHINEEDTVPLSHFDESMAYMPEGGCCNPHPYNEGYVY
ELF1, sequence (P32519 whole entry): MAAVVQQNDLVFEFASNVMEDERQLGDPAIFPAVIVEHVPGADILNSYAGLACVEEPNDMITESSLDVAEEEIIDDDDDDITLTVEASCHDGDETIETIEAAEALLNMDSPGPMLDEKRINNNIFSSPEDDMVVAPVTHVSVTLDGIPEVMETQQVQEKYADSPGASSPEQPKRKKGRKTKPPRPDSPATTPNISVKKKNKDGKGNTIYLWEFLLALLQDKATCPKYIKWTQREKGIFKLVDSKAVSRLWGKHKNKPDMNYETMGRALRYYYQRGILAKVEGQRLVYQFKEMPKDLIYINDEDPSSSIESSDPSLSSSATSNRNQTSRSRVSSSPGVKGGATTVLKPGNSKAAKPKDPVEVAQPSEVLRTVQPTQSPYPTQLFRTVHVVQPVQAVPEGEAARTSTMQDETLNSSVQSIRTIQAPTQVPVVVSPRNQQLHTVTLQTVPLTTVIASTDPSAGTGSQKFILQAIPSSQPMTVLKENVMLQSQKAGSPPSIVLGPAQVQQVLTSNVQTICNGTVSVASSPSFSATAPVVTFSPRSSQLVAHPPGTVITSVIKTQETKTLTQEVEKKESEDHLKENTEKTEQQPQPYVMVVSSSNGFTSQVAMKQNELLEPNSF
HSF1, sequence (Q00613 whole entry): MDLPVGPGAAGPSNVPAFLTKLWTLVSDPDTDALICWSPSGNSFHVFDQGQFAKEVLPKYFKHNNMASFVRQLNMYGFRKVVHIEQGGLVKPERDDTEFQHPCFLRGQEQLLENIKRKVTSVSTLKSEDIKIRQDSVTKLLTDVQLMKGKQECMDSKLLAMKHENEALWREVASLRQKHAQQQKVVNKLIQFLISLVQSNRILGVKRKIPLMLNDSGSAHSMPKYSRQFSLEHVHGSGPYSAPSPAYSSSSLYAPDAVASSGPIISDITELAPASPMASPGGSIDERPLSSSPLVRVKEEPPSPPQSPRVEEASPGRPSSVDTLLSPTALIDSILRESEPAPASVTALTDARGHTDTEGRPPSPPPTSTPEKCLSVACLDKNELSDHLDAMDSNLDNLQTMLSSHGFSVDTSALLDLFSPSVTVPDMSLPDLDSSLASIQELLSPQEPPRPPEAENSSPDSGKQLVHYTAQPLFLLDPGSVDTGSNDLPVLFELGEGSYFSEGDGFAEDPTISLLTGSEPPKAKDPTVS
SPIB, sequence (Q01892 whole entry): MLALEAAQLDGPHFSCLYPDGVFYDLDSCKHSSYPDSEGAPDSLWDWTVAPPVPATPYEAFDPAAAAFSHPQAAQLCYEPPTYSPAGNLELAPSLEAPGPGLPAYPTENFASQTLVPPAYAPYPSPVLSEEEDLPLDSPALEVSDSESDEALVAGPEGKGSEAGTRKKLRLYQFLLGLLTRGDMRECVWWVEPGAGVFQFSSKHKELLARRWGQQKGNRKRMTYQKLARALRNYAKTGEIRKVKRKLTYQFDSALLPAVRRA
ELF4, sequence (Q99607 whole entry): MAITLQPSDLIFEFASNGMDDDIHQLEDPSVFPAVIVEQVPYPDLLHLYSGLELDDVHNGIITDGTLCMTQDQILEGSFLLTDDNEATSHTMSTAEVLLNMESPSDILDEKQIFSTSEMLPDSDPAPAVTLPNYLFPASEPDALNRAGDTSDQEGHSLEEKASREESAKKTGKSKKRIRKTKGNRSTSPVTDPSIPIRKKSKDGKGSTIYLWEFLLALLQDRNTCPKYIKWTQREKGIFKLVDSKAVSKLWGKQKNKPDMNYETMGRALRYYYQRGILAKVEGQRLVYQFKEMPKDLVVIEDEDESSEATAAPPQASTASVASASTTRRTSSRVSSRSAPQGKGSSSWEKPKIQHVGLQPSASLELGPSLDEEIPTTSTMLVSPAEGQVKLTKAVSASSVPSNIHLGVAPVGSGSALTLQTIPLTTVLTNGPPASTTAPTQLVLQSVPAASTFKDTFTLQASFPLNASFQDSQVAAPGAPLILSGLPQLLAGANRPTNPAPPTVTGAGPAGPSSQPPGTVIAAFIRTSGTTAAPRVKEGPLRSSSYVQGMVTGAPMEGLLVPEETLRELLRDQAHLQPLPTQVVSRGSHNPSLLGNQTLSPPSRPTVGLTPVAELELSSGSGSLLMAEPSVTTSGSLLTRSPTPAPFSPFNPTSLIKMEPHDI

TTATGG
binding signal (FLI1): 1.42 fold enrichment (6-mer frequency, TF over GST control) | binding signal (ELK1): 1.39 fold enrichment (6-mer frequency, TF over GST control) | binding signal (GABPA): 1.39 fold enrichment (6-mer frequency, TF over GST control) | binding signal (ERG): 1.3 fold enrichment (6-mer frequency, TF over GST control) | binding signal (ELF1): 1.3 fold enrichment (6-mer frequency, TF over GST control) | binding signal (EHF): 1.46 fold enrichment (6-mer frequency, TF over GST control) | binding signal (SPI1): 1.34 fold enrichment (6-mer frequency, TF over GST control) | binding signal (SPIB): 1.44 fold enrichment (6-mer frequency, TF over GST control) | binding signal (ELK3): 1.39 fold enrichment (6-mer frequency, TF over GST control) | binding signal (FEV): 1.33 fold enrichment (6-mer frequency, TF over GST control) | binding signal (ETV5): 1.39 fold enrichment (6-mer frequency, TF over GST control) | binding signal (HSF1): 1.74 fold enrichment (6-mer frequency, TF over GST control) | binding signal (SPIC): 1.53 fold enrichment (6-mer frequency, TF over GST control) | binding signal (ELF4): 1.31 fold enrichment (6-mer frequency, TF over GST control) | binding signal (ELK4): 1.24 fold enrichment (6-mer frequency, TF over GST control) | binding signal (ETV2): 1.45 fold enrichment (6-mer frequency, TF over GST control) | binding signal (ELF3): 1.53 fold enrichment (6-mer frequency, TF over GST control) | binding signal (CRX): 2.62 fold enrichment (6-mer frequency, TF over GST control) | binding signal (ETV1): 1.41 fold enrichment (6-mer frequency, TF over GST control)
